# Laboratory results as given in PubChem BioAssay (EPA / NIEHS).
# Results filed as inconclusive are left out. Activity calls are given as the source filed them. How the source made its calls, unless noted: active means hit-call score of the fitted dose curve at least 0.9, where 1 is the maximum; inconclusive means response in the unintended direction; inactive means score below 0.9.
# Assays:
# [1] = target: Cellular tumor antigen p53 (Homo sapiens) (UniProt P04637); test: TOX21_p53_BLA_p2_ratio: Tox21 HCT-116 p53 Agonism Beta-lactamase Assay, Ratio, Phase 2 (AID 2283592)
# Outline: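 Read-out is the blue/green (460/530 nm, 405 nm excitation) ratio after 2 h CCF4-AM loading, fitted as gain versus DMSO. Compounds, pinned at 217-fold dilution from DMSO stocks, stayed 16 h on HCT-116 beta-lactamase reporter cells seeded 5 h earlier.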
# [2] = TOX21_p53_BLA_p3_viability: Viability Assessment in the Tox21 HCT-116 p53 Agonism Beta-lactamase Assay, Phase 3 (AID 2283593);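 further: cells exposed to compound for 16 h before reading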
# Outline: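 HCT-116 cells (4000/well) rested 5 h at 37C, then got DMSO compounds by pin tool (217-fold dilution) for 16 h at 37C, 5% CO2. After the bla read, CellTiter-Glo was added and luminescence read at 30 min, room temperature.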
# [3] = target: Cellular tumor antigen p53 (Homo sapiens) (UniProt P04637); test: TOX21_p53_BLA_p3_ratio: Tox21 HCT-116 p53 Agonism Beta-lactamase Assay, Ratio, Phase 3 (AID 2283596)
# Outline: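 Cells were seeded at 4000/well, rested 5 h at 37C, then dosed with DMSO compound solutions (217-fold dilution) for 16 h. CCF4-AM substrate was loaded for 2 h at room temperature, and the 460/530 nm emission ratio was fitted for gain of signal versus DMSO.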
# [4] = TOX21_p53_BLA_p4_viability: Viability Assessment in the Tox21 HCT-116 p53 Agonism Beta-lactamase Assay, Phase 4 (AID 2283597);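 further: hits lower the luminescence signal meaning cytotoxicity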
# Outline: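 Cytotoxicity as reduced cellular ATP (CellTiter-Glo luminescence, 30 min room temperature), measured in the same wells following the CCF4 FRET p53 reading. Human HCT-116 cells received compounds in DMSO (217-fold dilution) for 16 h.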
# [5] = target: Cellular tumor antigen p53 (Homo sapiens) (UniProt P04637); test: TOX21_p53_BLA_p5_ratio: Tox21 HCT-116 p53 Agonism Beta-lactamase Assay, Ratio, Phase 5 (AID 2283599)
# Outline: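 HCT-116 cells carrying a p53-inducible beta-lactamase reporter were seeded at 4000 cells/well and dosed after 5 h with compound in DMSO (217-fold dilution). After 16 h at 37C, CCF4-AM substrate was added for 2 h, and the 460/530 nm emission ratio was scored as gain-of-signal versus DMSO.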
# [6] = TOX21_p53_BLA_p5_viability: Viability Assessment in the Tox21 HCT-116 p53 Agonism Beta-lactamase Assay, Phase 5 (AID 2283600)
# Outline: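 Viability came from CellTiter-Glo ATP luminescence, read after 30 min at room temperature. Before this, HCT-116 p53-bla cells (4000/well) had 16 hours of compound exposure at 37C, with DMSO stocks diluted 217-fold on transfer.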
# [7] = target: Cellular tumor antigen p53 (Homo sapiens) (UniProt P04637); test: TOX21_p53_BLA_p4_ratio: Tox21 HCT-116 p53 Agonism Beta-lactamase Assay, Ratio, Phase 4 (AID 2283601)
# Outline: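 HCT116 cells carrying an inducible beta-lactamase reporter were plated at 4000 cells/well, rested 5 h, then exposed to compounds in DMSO (217-fold dilution) for 16 h at 37C. CCF4-AM substrate was loaded 2 h at room temperature; 460/530 nm emission ratio scored gain-of-signal versus DMSO.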
# [8] = CCTE_Harrill_HTTr_Viability_MCF7: CCTE's 6-hour Cell Viability Assessment for the High-Throughput Transcriptomics (HTTr) Platform, in MCF-7 cells cultured in DMEM + 10% fetal bovine serum, Harrill Lab (AID 2284010; active means hit-call score of the fitted dose curve at least 0.9, where 1 is the maximum; inactive means score below 0.9)
# Outline: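 Eight-point concentration series, six-hour exposure. Propidium iodide exclusion imaged to assess membrane integrity as a cytotoxicity readout; bidirectional fitting was done with DMSO as negative control and activity baseline.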
# [9] = CCTE_Harrill_HTTr_Apoptosis_MCF7: CCTE's 6-hour Apoptosis Assessment for the High-Throughput Transcriptomics (HTTr) Platform, in MCF-7 cells cultured in DMEM + 10% fetal bovine serum, Harrill Lab (AID 2284011; active means hit-call score of the fitted dose curve at least 0.9, where 1 is the maximum; inactive means score below 0.9)
# Outline: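 High-content imaging of CellEvent Caspase 3/7 Green signal follows a six-hour exposure, with eight concentrations per chemical. MCF-7 cells grown in DMEM plus 10% fetal bovine serum; activity fitted in both directions against DMSO.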
# [10] = CCTE_Harrill_HTTr_CellCount_MCF7: CCTE's Cell Proliferation Assessment for the High-Throughput Transcriptomics (HTTr) Platform, Harrill Lab (AID 2284012);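 further: count of Hoechst-stained nuclei per well by high-content imaging in MCF-7 cells; cells exposed to compound for six hours; intended direction is loss of nuclei count meaning fewer cells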
# Outline: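 For this full-screen endpoint, MCF-7 cultures received eight compound dilutions for six hours. Well nuclei counts from Hoechst imaging were analyzed relative to DMSO.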
# Sequence of Cellular tumor antigen p53 (Homo sapiens) (P04637 whole entry, looked up): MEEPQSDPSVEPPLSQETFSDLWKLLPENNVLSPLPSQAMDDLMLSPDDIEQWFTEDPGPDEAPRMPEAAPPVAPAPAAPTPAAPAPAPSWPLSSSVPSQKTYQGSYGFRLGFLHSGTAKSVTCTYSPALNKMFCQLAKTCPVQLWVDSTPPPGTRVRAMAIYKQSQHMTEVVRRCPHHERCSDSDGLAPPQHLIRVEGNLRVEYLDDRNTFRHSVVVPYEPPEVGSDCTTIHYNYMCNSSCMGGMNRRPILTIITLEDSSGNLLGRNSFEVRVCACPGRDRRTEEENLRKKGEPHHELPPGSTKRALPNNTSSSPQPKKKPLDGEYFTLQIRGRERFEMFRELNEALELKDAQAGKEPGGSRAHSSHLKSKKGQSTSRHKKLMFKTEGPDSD
smiles,measurement,setting,value
O=C(O)c1cc(=O)c2c(OCC(O)COc3cccc4oc(C(=O)O)cc(=O)c34)cccc2o1,outcome,[1],inactive
same,outcome,[2],inactive
same,outcome,[3],inactive
same,outcome,[4],inactive
same,outcome,[5],inactive
same,outcome,[6],inactive
same,outcome,[7],inactive
same,outcome,[8],inactive
same,outcome,[9],inactive
same,outcome,[10],inactive
O=C(O)CCCc1ccccc1,outcome,[1],inactive
same,AC50,[2],36200 nM (active)
same,outcome,[3],inactive
same,outcome,[4],inactive
same,outcome,[5],inactive
same,outcome,[7],inactive
CO/N=C(\C(=O)N[C@@H]1C(=O)N2C(C(=O)O)=C(COC(C)=O)CS[C@H]12)c1csc(N)n1 (stereo in doubt),outcome,[1],inactive
same,outcome,[2],inactive
same,outcome,[3],inactive
same,outcome,[4],inactive
same,outcome,[5],inactive
same,outcome,[6],inactive
same,outcome,[7],inactive
NC(N)=NN=Cc1c(Cl)cccc1Cl,outcome,[1],inactive
same,outcome,[2],inactive
same,outcome,[3],inactive
same,outcome,[4],inactive
same,outcome,[5],inactive
same,outcome,[6],inactive
same,outcome,[7],inactive
CCCc1c2oc(C(=O)O)cc(=O)c2cc2c(=O)cc(C(=O)O)n(CC)c12,outcome,[1],inactive
same,outcome,[2],inactive
same,outcome,[3],inactive
same,outcome,[4],inactive
same,outcome,[5],inactive
same,outcome,[7],inactive
CC(C)(C)NC[C@H](O)COc1nsnc1N1CCOCC1,outcome,[1],inactive
same,outcome,[2],inactive
same,outcome,[3],inactive
same,outcome,[4],inactive
same,outcome,[5],inactive
same,outcome,[6],inactive
same,outcome,[7],inactive
same,outcome,[8],inactive
same,outcome,[9],inactive
same,outcome,[10],inactive
O=C1C(=Cc2cccs2)CCCC1=Cc1cccs1,outcome,[1],inactive
same,outcome,[2],inactive
same,outcome,[3],inactive
same,outcome,[4],inactive
same,outcome,[5],inactive
same,outcome,[7],inactive
c1ccc2sc(SN3CCOCC3)nc2c1,outcome,[1],inactive
same,outcome,[2],inactive
same,outcome,[3],inactive
same,outcome,[4],inactive
same,outcome,[5],inactive
same,outcome,[6],inactive
same,outcome,[7],inactive
COc1cc(NS(=O)(=O)c2ccc(N)cc2)nc(C)n1,outcome,[1],inactive
same,outcome,[2],inactive
same,outcome,[3],inactive
same,outcome,[4],inactive
same,outcome,[6],inactive
O=S(=O)(O)CCCS(=O)(=O)O,outcome,[1],inactive
same,outcome,[2],inactive
same,outcome,[3],inactive
same,outcome,[4],inactive
same,outcome,[5],inactive
same,outcome,[7],inactive
CCN(C=O)CC,outcome,[1],inactive
same,outcome,[2],inactive
same,outcome,[3],inactive
same,outcome,[4],inactive
same,outcome,[6],inactive
Cc1cccc2c1cc1ccc3cccc4ccc2c1c34,AC50,[1],801 nM (active)
same,outcome,[2],inactive
same,AC50,[3],2770 nM (active)
same,outcome,[4],inactive
same,AC50,[5],2330 nM (active)
same,AC50,[7],440 nM (active)
CO[C@@H]1[C@@H](OC(N)=O)[C@@H](O)[C@H](Oc2ccc3c(O)c(NC(=O)c4ccc(O)c(CC=C(C)C)c4)c(=O)oc3c2C)OC1(C)C,outcome,[1],inactive
same,outcome,[2],inactive
same,outcome,[3],inactive
same,outcome,[4],inactive
same,outcome,[6],inactive
NCCCC[C@H](N[C@@H](CCc1ccccc1)C(=O)O)C(=O)N1CCC[C@H]1C(=O)O,outcome,[1],inactive
same,outcome,[2],inactive
same,outcome,[3],inactive
same,outcome,[4],inactive
same,outcome,[6],inactive
same,outcome,[7],inactive
CCCCN1CCCC[C@H]1C(=O)Nc1c(C)cccc1C,outcome,[1],inactive
same,outcome,[2],inactive
same,outcome,[3],inactive
same,outcome,[4],inactive
same,outcome,[6],inactive
CC(C)(O)CCCC1=CCC(C=O)CC1 (stereo not given),outcome,[1],inactive
same,outcome,[2],inactive
same,outcome,[3],inactive
same,outcome,[4],inactive
same,outcome,[6],inactive
O=S(O)(O)=S,outcome,[1],inactive
same,outcome,[2],inactive
same,outcome,[3],inactive
same,outcome,[4],inactive
same,outcome,[6],inactive
same,outcome,[7],inactive
c1cnc2c(n1)CCCC2,outcome,[1],inactive
same,outcome,[2],inactive
same,outcome,[3],inactive
same,outcome,[4],inactive
same,outcome,[5],inactive
same,outcome,[7],inactive
O=C(O)Cc1ccc(CCNS(=O)(=O)c2ccc(Cl)cc2)cc1,outcome,[1],inactive
same,outcome,[2],inactive
same,outcome,[3],inactive
same,outcome,[4],inactive
same,outcome,[6],inactive
same,outcome,[7],inactive
